Data published in PubChem BioAssay AID1986 (Sanford-Burnham Center for Chemical Genomics, 2009).
Among all 290,000 compounds or so, about 890 (0.31%) were called active. Rule as the data show it: active = inhibition mostly above about 52% (no sharp cut-off); inactive = mostly below about 76%. The full list was thinned out, with actives kept by preference.

Assay: cell-free HIV fusion peptide-binding blockers – biochemical, uHTS, fluorescence dequenching, primary screen (AID 1986)
Details: 30 min, stronger effect = higher value
[1] = measured here: repeat confirmation average inhibition, at 18.6 µM

Row | Compound | inhibition (at 20 µM) | inhibition [1]
1 | O=C(NCc1ccccc1)NC(=O)c1ccc(Cl)cc1 | 2.8% (inactive) | 
2 | COc1ccccc1NC(=S)N=Nc1c(O)[nH]c2ccc(Br)cc12 | -1.3% (inactive) | 
3 | COc1ccc(OC)c(C2C3CN(C(C)C)CC=C3C(C#N)=C(N)C2(C#N)C#N)c1 (stereo not given) | -0.5% (inactive) | 
4 | O=C(Cc1cccs1)N/N=C/C=C\c1ccco1 | 69.7% (active) | 
5 | N#Cc1cc(C(=O)c2ccccc2O)cn(-c2nccs2)c1=O | 52.8% (active) | 99.4%
6 | COc1ccc(Nc2ccccc2C(=O)O)cc1 | 3.4% (inactive) | 
7 | COc1ccc(-n2c(O)c(/C=N/n3cnnc3)c3ccccc3c2=O)cc1 | -1% (inactive) | 
8 | Cc1c(NC(=O)COC(=O)/C=C/c2ccc(Cl)cc2)c(=O)n(-c2ccccc2)n1C | -0.5% (inactive) | 
9 | CCn1cc(C(=O)NCCc2ccccc2C)c(=O)c2ccc(C)nc21 | -1.3% (inactive) | 
10 | S=c1[nH]nc(-c2ccccc2)n1/N=C/C=C/c1ccco1 | 51.2% (inactive) | -0.2%
11 | Cc1ccc2c(nc3s/c(=C\c4ccc(-c5ccccc5C(=O)O)o4)c(=O)n32)c1C | 88% (active) | 121%
12 | O=C(c1cscn1)N1CCCC(N2CCN(c3ccc(F)cc3)CC2)C1 (stereo not given) | -1.2% (inactive) | 
13 | Cc1c(NC(=O)c2ccc3c(c2)C(=O)N(Cc2ccco2)C3=O)cccc1C(=O)O | 6.1% (inactive) | 
14 | Cc1ccc(/C=N/N=C/c2ccc(C)cc2)cc1 | 0.6% (inactive) | 
15 | CN(NC(=O)Nc1ccc(Cl)cc1)c1c(Cl)c(Cl)nn1C | -1.2% (inactive) | 
16 | COC(=O)c1cccc(NC(=O)/C=C/c2ccc([N+](=O)[O-])cc2)c1 | 0.8% (inactive) | 
17 | CC(C)c1ccc(S(=O)(=O)/N=C2/C=CC(=O)c3ccccc32)cc1 | 3.8% (inactive) | 
18 | CS(=O)(=O)C1=NN2C(=N)/C(=C\c3ccc(OCCOc4ccccc4)cc3)C(=O)N=C2S1 | 80.6% (active) | 
19 | CN(Cc1cc(=O)n2ccsc2n1)Cc1nc2ccccc2c(=O)[nH]1 | -1.5% (inactive) | 
20 | COc1cccc2c(C)c(C(=O)O)[nH]c12 | 67.9% (active) | 
21 | N#C/C(=C\c1ccc(N2CCOCC2)o1)C(=O)Nc1ccc(O)cc1 | 148% (inactive) | 
22 | CC(C)CNC(=O)c1cccc(NC(=O)c2ccco2)c1 | -0.6% (inactive) | 
23 | COc1ccc(C2C(C(=O)N3CCN(c4ccccn4)CC3)CCC(=O)N2c2ccc(OC)cc2)cc1 (stereo not given) | -2.1% (inactive) | 

Row | Compound | inhibition (at 20 µM) | inhibition [1]
24 | N#C/C(=C\c1ccc(-c2ccccc2C(=O)O)o1)c1nc2ccccc2[nH]1 | 29.4% (inactive) | 
25 | O=[N+]([O-])c1ccc(/C=N\NS(=O)(=O)c2ccc(F)cc2)o1 | 1.3% (inactive) | 
26 | O=C1NC(=S)S/C1=C\c1ccc(SCc2ccccc2)o1 | 72.3% (inactive) | 15.9%
27 | CCC1=NN2C(=N)/C(=C\c3cccn3-c3ccc(C)c(C)c3)C(=O)N=C2S1 | 35.7% (inactive) | 
28 | N#C/C(=C/c1ccc(N2CCCCC2)o1)C(=O)Nc1ccc2ccccc2c1 | 153% (inactive) | 
29 | CC1=NN(c2nc(-c3ccccc3)cs2)C(=O)C1 | 47.5% (inactive) | 
30 | Nc1nnc(CC(=O)N/N=C\c2cc([N+](=O)[O-])ccc2O)s1 | 15.7% (inactive) | 
31 | CCOc1ccc(N(C(=O)c2snc(C(N)=O)c2N)C(CC)C(=O)NC2CCCC2)cc1 (stereo not given) | 1.8% (inactive) | 
32 | CN(C)c1ccc(/C=C(/C#N)C(=O)NCc2ccccc2)o1 | 134% (inactive) | 
33 | Cc1ccc(/C(N)=N/OC(=O)c2cccc(Cn3cc(C(F)(F)F)ccc3=O)c2)cc1 | -0.3% (inactive) | 
34 | O=C(COC(=O)CCc1ccc(S(=O)(=O)N2CCOCC2)cc1)NC(=O)NC1CCCCC1 | 0.6% (inactive) | 
35 | COc1ccc2cc(C#N)c(N3CCOCC3)nc2c1 | 2.4% (inactive) | 
36 | CCCn1c(=O)c2sccc2n2c(CCCC(=O)NCc3cccnc3)nnc12 | -1.5% (inactive) | 
37 | Cc1ccc(CS(=O)(=O)Cc2ccc(C(=O)NCCc3ccccc3)o2)cc1 | 0.5% (inactive) | 
38 | O=C(O)c1cc(-c2ccc(/C=c3\sc4nc5ccc(Br)cc5n4c3=O)o2)ccc1Cl | 68.1% (active) | 
39 | O=C(O)CCCCCN1C(=O)/C(=C\c2ccncc2)SC1=S | 6.4% (inactive) | 
40 | CCS(=O)(=O)C1=NSC2=NC(=O)/C(=C\c3ccc(OC(=O)c4ccco4)c(OC)c3)C(=N)N21 | 20.4% (inactive) | 
41 | COc1cccc(NC(=O)Cc2c(O)c3ccccc3[nH]c2=O)c1 | -2.3% (inactive) | 
42 | C(=C\c1ccco1)/C1=NN(c2ccccc2)C(c2ccco2)C1 (stereo not given) | 81.8% (active) | 
43 | Nc1ccc2c(c1)C/C(=C/c1ccco1)C2=O | 73.6% (active) | 
44 | CN(C)N1C(N)=C(C#N)C(c2cccs2)C2=C1CC(C)(C)CC2=O (stereo not given) | -0.7% (inactive) | 
45 | Cn1c(CCNC(=O)C(C)(C)C)nc2ccccc21 | 1.8% (inactive) | 
46 | CCOC(=O)C1(Cc2ccccc2)CCCN(Cc2cnn(CC)c2)C1 (stereo not given) | -1.6% (inactive) | 
